Results: the supplement of paper PMC11732987, “Enantioselective OTUD7B fragment discovery through chemoproteomics screening and high-throughput optimisation” (Communications Chemistry, 2025)
Values without a mark were called inactive.

Experiments:
Test in all cases: log2 ratio of Biotin-Ahx-Ub-VS probe labelling (fragment/DMSO); higher = less target engagement (more negative = stronger competition), active = hit call of the paper (q ≤ 0.05, log2 ratio ≤ -1)
Conditions in all cases: compound concentration: 200 uM; treatment time: 3 h
OTUD6B = target: T1, OTUD6B (UniProt Q8N6M0)
T1 sequence (whole entry): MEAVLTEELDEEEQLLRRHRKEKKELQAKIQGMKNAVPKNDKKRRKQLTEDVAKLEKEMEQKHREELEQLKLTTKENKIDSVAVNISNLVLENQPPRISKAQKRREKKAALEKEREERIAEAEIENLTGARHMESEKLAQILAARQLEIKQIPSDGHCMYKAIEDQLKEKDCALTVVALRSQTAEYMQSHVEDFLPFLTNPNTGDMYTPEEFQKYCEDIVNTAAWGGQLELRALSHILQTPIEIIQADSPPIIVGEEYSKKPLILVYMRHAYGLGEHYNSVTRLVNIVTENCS
Outline: (§1)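 HEK293T lysate (495 µg per sample, in Tris/CHAPS/IGEPAL buffer with protease inhibitors) was exposed in triplicate for 3 h to fragment at 200 µM or to vehicle, then to Biotin-Ahx-Ub-VS at 0.5 µM final for 1 h. Labelled DUBs were enriched on NeutrAvidin, digested with LysC and trypsin, and analysed by diaPASEF LC-MS/MS. Spectronaut label-free quantities were normalised to the global median, and values are average log2 ratios of fragment over vehicle from an unpaired t-test. Only proteins with ≥2 unique peptides were used.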

OTUD7B = target: T2, OTUD7B (UniProt Q6GQQ9)
T2 sequence (whole entry): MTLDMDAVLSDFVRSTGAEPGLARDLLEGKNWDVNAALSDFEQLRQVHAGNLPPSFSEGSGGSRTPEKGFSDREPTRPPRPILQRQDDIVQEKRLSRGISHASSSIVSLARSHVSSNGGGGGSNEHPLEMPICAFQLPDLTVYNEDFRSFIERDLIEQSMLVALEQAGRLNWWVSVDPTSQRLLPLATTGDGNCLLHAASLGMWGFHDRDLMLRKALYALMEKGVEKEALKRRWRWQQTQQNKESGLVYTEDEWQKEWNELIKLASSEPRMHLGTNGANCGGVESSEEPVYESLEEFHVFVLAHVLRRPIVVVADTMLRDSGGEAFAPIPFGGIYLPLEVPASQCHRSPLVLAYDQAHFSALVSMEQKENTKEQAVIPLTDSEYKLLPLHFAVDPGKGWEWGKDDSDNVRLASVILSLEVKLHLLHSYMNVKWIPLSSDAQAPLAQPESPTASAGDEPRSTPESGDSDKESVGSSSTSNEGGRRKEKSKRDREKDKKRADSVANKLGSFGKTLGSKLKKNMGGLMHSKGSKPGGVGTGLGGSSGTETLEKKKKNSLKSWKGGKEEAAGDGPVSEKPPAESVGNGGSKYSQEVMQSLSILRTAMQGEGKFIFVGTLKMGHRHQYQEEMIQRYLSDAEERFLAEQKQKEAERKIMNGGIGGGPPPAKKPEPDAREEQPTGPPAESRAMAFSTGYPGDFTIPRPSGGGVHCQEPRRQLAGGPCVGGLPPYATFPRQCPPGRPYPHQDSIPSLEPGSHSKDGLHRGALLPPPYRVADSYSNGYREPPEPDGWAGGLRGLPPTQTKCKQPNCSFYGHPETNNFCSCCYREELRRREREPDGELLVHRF
Outline: as §1

PRPF8 = PRPF8 (UniProt Q6P2Q9)
Outline: as §1

PSMD7 = target: T3, PSMD7 (UniProt P51665)
T3 sequence (whole entry): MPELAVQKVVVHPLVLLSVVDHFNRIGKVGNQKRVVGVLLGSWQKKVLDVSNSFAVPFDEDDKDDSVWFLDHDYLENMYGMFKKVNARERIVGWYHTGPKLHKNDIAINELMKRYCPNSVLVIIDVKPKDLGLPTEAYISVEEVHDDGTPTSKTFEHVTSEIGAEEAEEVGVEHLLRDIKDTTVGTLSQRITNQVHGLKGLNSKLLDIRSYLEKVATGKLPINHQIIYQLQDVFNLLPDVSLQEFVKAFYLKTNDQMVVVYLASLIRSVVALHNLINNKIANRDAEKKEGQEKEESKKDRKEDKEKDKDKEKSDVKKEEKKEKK
Outline: as §1

UCHL1 = UCHL1 (UniProt P09936)
UCHL1, sequence (P09936 whole entry, looked up): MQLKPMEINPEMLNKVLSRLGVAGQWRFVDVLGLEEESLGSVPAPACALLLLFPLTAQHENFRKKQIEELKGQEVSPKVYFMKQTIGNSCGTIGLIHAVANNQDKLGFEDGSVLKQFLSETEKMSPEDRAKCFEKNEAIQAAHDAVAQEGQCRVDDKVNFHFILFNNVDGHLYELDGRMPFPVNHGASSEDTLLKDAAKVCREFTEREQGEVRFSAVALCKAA
Outline: as §1

UCHL3 = target: T4, UCHL3 (UniProt P15374)
T4 sequence (whole entry): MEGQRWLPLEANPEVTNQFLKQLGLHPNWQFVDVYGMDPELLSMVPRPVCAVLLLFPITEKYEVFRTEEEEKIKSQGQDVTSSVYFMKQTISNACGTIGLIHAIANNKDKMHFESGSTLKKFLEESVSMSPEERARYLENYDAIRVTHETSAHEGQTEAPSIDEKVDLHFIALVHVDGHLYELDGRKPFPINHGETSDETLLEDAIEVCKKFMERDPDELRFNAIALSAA
Outline: as §1

UCHL5 = target: T5, UCHL5 (UniProt Q9Y5K5)
T5 sequence (whole entry): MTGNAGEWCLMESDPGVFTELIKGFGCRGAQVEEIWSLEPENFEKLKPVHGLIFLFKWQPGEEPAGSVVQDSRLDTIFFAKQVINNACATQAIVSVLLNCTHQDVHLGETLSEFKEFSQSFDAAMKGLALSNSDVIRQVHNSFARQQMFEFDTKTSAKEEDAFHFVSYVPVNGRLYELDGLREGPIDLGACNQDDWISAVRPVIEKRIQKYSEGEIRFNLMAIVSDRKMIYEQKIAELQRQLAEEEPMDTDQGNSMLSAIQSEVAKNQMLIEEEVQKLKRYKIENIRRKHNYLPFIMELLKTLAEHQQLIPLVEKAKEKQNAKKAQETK
Outline: as §1

USP10 = USP10 (UniProt Q14694)
USP10, sequence (Q14694 whole entry): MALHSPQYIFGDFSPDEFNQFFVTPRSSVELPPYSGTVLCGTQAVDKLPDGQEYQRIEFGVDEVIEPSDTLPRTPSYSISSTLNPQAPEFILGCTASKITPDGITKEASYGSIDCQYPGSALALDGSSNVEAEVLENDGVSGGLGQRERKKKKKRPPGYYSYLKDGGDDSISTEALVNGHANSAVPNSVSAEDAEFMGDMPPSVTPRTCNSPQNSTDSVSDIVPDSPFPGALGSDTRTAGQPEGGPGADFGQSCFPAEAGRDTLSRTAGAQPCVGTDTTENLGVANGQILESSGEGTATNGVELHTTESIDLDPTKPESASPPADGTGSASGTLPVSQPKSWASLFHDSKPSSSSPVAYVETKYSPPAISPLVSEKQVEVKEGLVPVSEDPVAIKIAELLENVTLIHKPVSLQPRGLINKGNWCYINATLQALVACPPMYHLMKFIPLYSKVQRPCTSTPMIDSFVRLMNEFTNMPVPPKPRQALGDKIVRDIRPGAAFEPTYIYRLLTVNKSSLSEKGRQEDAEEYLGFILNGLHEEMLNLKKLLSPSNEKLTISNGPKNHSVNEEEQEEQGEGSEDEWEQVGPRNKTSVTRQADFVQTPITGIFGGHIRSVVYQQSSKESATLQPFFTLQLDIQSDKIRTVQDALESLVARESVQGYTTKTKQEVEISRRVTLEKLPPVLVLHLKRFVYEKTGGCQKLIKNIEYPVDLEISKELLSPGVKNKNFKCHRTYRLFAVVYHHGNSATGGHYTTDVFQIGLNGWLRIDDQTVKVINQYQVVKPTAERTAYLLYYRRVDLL
Outline: as §1

USP15 = target: T6, USP15 (UniProt Q9Y4E8)
T6 sequence (whole entry): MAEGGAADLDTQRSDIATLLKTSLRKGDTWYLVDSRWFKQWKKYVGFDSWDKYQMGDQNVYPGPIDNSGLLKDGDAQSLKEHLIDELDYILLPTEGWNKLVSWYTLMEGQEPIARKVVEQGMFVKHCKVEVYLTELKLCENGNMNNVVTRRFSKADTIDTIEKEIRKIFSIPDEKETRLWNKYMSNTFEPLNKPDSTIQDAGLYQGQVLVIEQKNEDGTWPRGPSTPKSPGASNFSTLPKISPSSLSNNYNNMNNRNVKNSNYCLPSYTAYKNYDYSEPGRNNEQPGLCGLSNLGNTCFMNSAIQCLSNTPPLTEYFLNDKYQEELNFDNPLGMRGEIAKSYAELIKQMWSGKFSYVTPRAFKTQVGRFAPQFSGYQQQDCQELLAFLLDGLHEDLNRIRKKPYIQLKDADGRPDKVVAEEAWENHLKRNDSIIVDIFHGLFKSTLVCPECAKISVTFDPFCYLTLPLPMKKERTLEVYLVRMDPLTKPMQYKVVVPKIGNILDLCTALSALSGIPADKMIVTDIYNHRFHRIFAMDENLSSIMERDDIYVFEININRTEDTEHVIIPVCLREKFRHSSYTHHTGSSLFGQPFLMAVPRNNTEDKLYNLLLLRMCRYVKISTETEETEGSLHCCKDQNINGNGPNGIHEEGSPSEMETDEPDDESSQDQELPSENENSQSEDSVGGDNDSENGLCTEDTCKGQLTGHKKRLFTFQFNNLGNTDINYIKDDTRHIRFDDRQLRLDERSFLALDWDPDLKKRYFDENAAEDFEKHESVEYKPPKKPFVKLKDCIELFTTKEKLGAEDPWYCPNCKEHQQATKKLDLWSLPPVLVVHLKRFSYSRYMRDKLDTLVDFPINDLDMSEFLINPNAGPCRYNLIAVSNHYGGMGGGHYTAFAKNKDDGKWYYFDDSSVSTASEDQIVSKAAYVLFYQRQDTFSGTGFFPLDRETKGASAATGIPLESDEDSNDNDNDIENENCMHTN
Outline: as §1

USP16 = USP16 (UniProt Q9Y5T5)
USP16, sequence (Q9Y5T5 whole entry, looked up): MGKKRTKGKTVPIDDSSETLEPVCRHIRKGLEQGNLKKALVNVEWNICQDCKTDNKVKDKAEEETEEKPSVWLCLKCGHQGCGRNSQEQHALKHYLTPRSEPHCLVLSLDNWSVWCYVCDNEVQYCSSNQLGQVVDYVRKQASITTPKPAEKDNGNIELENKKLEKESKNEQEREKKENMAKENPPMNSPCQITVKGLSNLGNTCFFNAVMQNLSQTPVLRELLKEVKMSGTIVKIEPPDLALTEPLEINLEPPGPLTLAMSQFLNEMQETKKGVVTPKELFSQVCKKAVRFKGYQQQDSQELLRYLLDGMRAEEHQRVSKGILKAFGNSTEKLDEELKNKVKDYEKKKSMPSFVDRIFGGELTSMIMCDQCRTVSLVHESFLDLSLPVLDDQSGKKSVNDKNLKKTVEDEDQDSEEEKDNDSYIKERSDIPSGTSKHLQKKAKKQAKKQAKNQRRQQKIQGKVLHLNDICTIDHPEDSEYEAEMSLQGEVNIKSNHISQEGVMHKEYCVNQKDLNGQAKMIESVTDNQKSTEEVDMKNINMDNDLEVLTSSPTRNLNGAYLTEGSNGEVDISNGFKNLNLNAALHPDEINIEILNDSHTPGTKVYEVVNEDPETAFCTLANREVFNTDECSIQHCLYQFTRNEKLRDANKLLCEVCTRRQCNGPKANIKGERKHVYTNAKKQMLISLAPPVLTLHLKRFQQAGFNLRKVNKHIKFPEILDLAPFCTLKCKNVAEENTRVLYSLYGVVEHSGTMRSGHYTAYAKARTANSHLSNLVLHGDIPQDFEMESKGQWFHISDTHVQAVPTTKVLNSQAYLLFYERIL
Outline: as §1

CN1c2ccccc2C(NC(=O)CCl)CS1(=O)=O (stereo not given)
log2 ratio of Biotin-Ahx-Ub-VS probe labelling (OTUD6B): -0.0927
log2 ratio of Biotin-Ahx-Ub-VS probe labelling (OTUD7B): -2.41 (active)
log2 ratio of Biotin-Ahx-Ub-VS probe labelling (PRPF8): 0.0667
log2 ratio of Biotin-Ahx-Ub-VS probe labelling (PSMD7): -0.189
log2 ratio of Biotin-Ahx-Ub-VS probe labelling (UCHL1): -1.69 (active)
log2 ratio of Biotin-Ahx-Ub-VS probe labelling (UCHL3): 0.316
log2 ratio of Biotin-Ahx-Ub-VS probe labelling (UCHL5): -0.387
log2 ratio of Biotin-Ahx-Ub-VS probe labelling (USP10): 0.128
log2 ratio of Biotin-Ahx-Ub-VS probe labelling (USP15): -0.212
log2 ratio of Biotin-Ahx-Ub-VS probe labelling (USP16): -0.411
